KCNQ2 enhance: potentiators of rat KCNQ2 potassium channel | AID 2239 | O88943 | CHO-K1 KCNQ2, FluxOR thallium flux fluorescence; hits give high values | B-score at 10 µM | 310,000 tested, 0.54% active;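 active = fluorescence ratio B-score at least 3 SD of library B-scores, with initial fluorescence B-score within 3 of them, cut at about 5.3 in these data; same plate scores as AID 2156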;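 also: B-score of peak minus minimum over baseline fluorescence ratio after K+ and Tl+ stimulus; positive B-score means potentiation of KCNQ2 with more thallium influx and brighter signal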
KCNQ2 inh: blocks the rat KCNQ2 potassium channel; O88943; B-score at 10 µM; CHO-K1 KCNQ2, FluxOR thallium flux, 20 min; hits give low values; AID 2156; 310,000 tested, 1.1% active;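 active = fluorescence ratio B-score at most minus 3 library SDs, with starting brightness B-score within 2 library SDs, cut at about -5.5 in these data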
Kir21 confirm: confirmation of mouse Kir2.1 potassium channel inhibitors. shares compounds with KCNQ2 enhance. Kir2.1-expressing cells, FluxOR thallium flux fluorescence; hits give low values. Tl flux remaining, % of negative control (hits give low values), % at 10 µM. 2,300 tested, 41% active. AID 2032;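 active = Primary-screen hit whose thallium flux fell at least 3 control SD below untreated wells in both duplicates, with normal baseline fluorescence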;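 also: 0% = blank wells without stimulus and 100% = stimulated no-compound controls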
HEK293 ctr: counter-screen for Kir2.1 inhibitors: effect in parental HEK293 cells; FluxOR signal as % of negative control (100 = no effect), % at 10 µM; AID 2105; 2,300 tested, 19% active; FluxOR thallium flux fluorescence; 0% = unstimulated blank wells; shares compounds with KCNQ2 enhance;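 active = dye signal at least 3 control SD above or below untreated wells in both duplicates, raw fluorescence within 3, either direction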;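 also: percent is based on the flux ratio of peak minus minimum fluorescence over baseline F0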
CHO-K1 ctr: counter-screen for KCNQ2 potentiators: effect in parental CHO-K1 cells. shares compounds with KCNQ2 enhance. FluxOR thallium flux fluorescence; zero = vehicle mean+3SD, 100% = vehicle-minus-blank window. activity increase over 3SD of controls, % at 10 µM. 1,200 tested, 43% active;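 active = signal rise of at least 3 SD above the untreated control mean, in both duplicate wells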;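 also: counter screen of KCNQ2 potentiator hits so any rise reflects channel-independent effects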
KCNQ1 sel pot: selectivity of KCNQ2 potentiators: effect on human KCNQ1; activation over 3SD threshold, % at 10 µM; 1,200 tested, 28% active; shares compounds with KCNQ2 enhance; CHO KCNQ1 stable, FluxOR thallium flux fluorescence; beyond 3SD, as % of vehicle-control signal;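 active = fluorescence ratio rise of at least 3 SD of vehicle wells above their mean, in both replicate wells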;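 also: 0% = vehicle mean plus 3 SD and 100% = vehicle minus unstimulated blank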
KCNQ2 pot conf: rat KCNQ2 channel potentiator confirmation | shares compounds with KCNQ2 enhance | CHO-KCNQ2 cells, FluxOR thallium flux fluorescence | potentiation, less the hit threshold, % at 10 µM | 1,200 tested, 68% active | AID 2287;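 active = fluorescence ratio rising 3 SD or more over the vehicle control mean in both replicates, plus primary screen hit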;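 also: peak minus minimum thallium fluorescence divided by baseline after K/Tl stimulus; 0% = vehicle mean plus 3 SD and 100% = vehicle minus unstimulated blank difference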
Kir21 spec: tests whether KCNQ2 potentiators also affect mouse Kir2.1; AID 2345; activity over 3SD threshold, % at 10 µM; 1,200 tested, 2% active; shares compounds with KCNQ2 enhance; HEK293 Kir2.1, FluxOR thallium flux fluorescence;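 active = fluorescence ratio rise of at least 3 SD above the vehicle-control mean, seen in both replicates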;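 also: 0% = vehicle mean plus 3 SD and 100% = vehicle minus no-stimulus blank window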
KCNQ2 W236L MoA: potentiates the retigabine-insensitive rat KCNQ2 W236L mutant channel | 940 tested, 10% active | current increase over 3SD of negative controls (%), hits give high values, % at 25 µM | CHO KCNQ2-W236L, automated patch clamp current | shares compounds with KCNQ2 enhance;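 active = current increase at least 3 SD of the untreated controls above them in both duplicate recordings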
Target sequence (O88943 whole entry W236L, looked up): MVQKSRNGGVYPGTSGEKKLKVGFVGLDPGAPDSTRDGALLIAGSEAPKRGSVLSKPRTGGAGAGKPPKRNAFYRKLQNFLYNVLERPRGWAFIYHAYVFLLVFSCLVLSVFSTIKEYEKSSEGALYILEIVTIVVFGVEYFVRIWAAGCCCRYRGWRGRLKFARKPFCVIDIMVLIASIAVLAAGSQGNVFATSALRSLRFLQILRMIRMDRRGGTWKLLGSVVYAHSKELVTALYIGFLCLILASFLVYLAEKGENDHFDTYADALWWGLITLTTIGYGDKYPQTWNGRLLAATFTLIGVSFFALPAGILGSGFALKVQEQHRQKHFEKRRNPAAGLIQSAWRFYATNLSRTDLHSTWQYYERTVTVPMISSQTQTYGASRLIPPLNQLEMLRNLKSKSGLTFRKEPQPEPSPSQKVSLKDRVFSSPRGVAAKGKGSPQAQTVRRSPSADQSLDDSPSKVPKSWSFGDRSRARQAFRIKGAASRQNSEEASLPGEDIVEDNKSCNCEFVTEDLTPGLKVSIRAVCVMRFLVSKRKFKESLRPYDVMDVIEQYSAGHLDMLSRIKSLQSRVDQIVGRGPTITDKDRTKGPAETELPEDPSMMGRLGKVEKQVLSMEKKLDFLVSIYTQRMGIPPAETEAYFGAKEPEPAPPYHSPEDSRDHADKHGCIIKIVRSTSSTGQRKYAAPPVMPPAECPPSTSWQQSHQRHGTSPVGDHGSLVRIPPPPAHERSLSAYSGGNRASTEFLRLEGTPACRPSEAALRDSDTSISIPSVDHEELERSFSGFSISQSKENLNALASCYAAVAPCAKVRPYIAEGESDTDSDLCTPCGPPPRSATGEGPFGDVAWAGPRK
* hit, by the source's call; i = inactive; x = not tested or not shown. A selection: hits, their analogues and other compounds. The true share with any hit is near 1.6%.

SMILES	KCNQ2 enhance	KCNQ2 inh	Kir21 confirm	HEK293 ctr	others
Cc1nc(S(=O)(=O)Nc2ccccc2C(=O)NCC2CC2)cn1C	0.8	i	x	x
O=C1NC(Cc2c[nH]c3ccccc23)C(=O)N1Cc1ccccc1 (stereo unspecified)	x	i	x	x
COC(=O)c1sc(NC(=S)NC(=O)c2ccccc2C)nc1C	12.2*	i	i	302.0%*	CHO-K1 ctr=-4.0;KCNQ1 sel pot=32.6*;KCNQ2 pot conf=46.6*;Kir21 spec=-37.0;KCNQ2 W236L MoA=i
COc1cc(OC)cc(C(=O)NCC2CCCN(Cc3cccc(C(C)=O)c3)C2)c1 (stereo unspecified)	x	i	x	x
CCOC(=O)C1(CCc2ccccc2)CCN(Cc2ccn[nH]2)CC1	x	i	x	x
Cc1c(Br)cc(C(=O)OC2CCN(C)CC2)c(C)c1C	0.45	i	25.0%*	i
N#Cc1c(OCC(=O)c2ccccc2)nc2c(c1-c1ccco1)CCc1ccccc1-2	19.6*	i	i	145.0%*	CHO-K1 ctr=2.2*;KCNQ1 sel pot=-3.2;KCNQ2 pot conf=41.6*;Kir21 spec=-36.7;KCNQ2 W236L MoA=i
COc1ccccc1CN1CC(C(=O)NCCN2CCOC2=O)CCC1=O (stereo unspecified)	0.16	i	x	x
CN(c1ccc(OCC(=O)NCCc2ccccc2)cc1)S(=O)(=O)c1ccc(Cl)cc1	x	i	x	x
CCCCOC(=O)C[N+](C)(C)CCOC1CC2CCC1(C)C2(C)C (stereo unspecified)	x	i	x	x
O=C(NC(=S)Nc1ccccc1Br)C1CCC1	x	i	x	x
COc1ccccc1-c1nc(SCC(=O)Nc2cc(C)on2)c2c(=O)n(C)c(=O)n(C)c2n1	0.32	i	x	x
COc1ccc(C(=O)Nc2ccccc2)cc1NC(=O)c1cccs1	x	i	x	x
O=C1NC(=O)/C(=C\c2ccc(OCc3ccccc3)cc2)S1	7.98*	i	i	i	CHO-K1 ctr=-8.9;KCNQ1 sel pot=-31.6;KCNQ2 pot conf=-13.3;Kir21 spec=-36.4
CCOC(=O)c1c(-c2ccccc2)oc2ccc(O)c(CN(C)C)c12	1.41	i	i	i
Cc1cnc(NC(=O)c2c(Cl)cnn2C)s1	1.19	i	x	x
CCCc1nc2oc3c(NCCN(C)C)ncnc3c2c2c1CCCC2	5.36*	i	i	i	CHO-K1 ctr=-15.5;KCNQ1 sel pot=-4.5;KCNQ2 pot conf=50.7*;Kir21 spec=-56.6;KCNQ2 W236L MoA=i
CCCCc1ccc(NC(=S)N2CCCC2)cc1	0.67	i	x	x
Cc1c(N2C(=O)/C(=C\c3ccccc3O)SC2=S)c(=O)n(-c2ccccc2)n1C	17.8*	i	i	343.0%*	CHO-K1 ctr=114.2*;KCNQ1 sel pot=-12.9;KCNQ2 pot conf=40.4*;Kir21 spec=-7.5;KCNQ2 W236L MoA=i
COc1ccc(OC)c(NC(=O)Nc2c(O)ccc3ccccc23)c1	7.77*	i	x	x	CHO-K1 ctr=-21.3;KCNQ1 sel pot=-39.8;KCNQ2 pot conf=-11.4;Kir21 spec=-71.8
N#Cc1cccc(Nc2c3c(nc4ccccc24)CCC3)c1	x	i	x	x
O=S(=O)(Oc1ccc(C(=S)N2CCOCC2)cc1)c1ccc(Cl)cc1	x	i	x	x
COc1ccc(C(=O)OCCc2sc[n+](CC(=O)c3ccccc3)c2C)cc1	1.46	i	x	x
CCCCc1ccc(NC(=O)CC(C)C)cc1	7.4*	i	i	279.5%*	CHO-K1 ctr=-19.3;KCNQ1 sel pot=-1.9;KCNQ2 pot conf=94.0*;Kir21 spec=-20.6;KCNQ2 W236L MoA=i
CCCNC(=O)CN1C(=O)COc2ccc(S(=O)(=O)N3CC(C)CC(C)C3)cc21 (stereo unspecified)	0.43	i	x	x
SMILES	KCNQ2 enhance	KCNQ2 inh	Kir21 confirm	HEK293 ctr	others
Cc1ccc(C)c(NC(=O)C2CCCN(c3cnccn3)C2)c1 (stereo unspecified)	0.49	i	x	x
CCCCCNC(=O)CCc1ccccc1	0.05	i	x	x
CC(C)(C)c1ccc(Cn2c(=N)n(CC(O)c3ccco3)c3ccccc32)cc1 (stereo unspecified)	x	i	x	x
CCOC(=O)Cn1c(=NC(=O)CSC(C)=O)sc2cc(OC)ccc21	x	i	x	x
Cc1ccc(-n2c(=S)[nH]c3sc4c(c3c2=O)CCc2ccccc2-4)cc1	x	i	x	x
COc1ccc(C2=NOC(Cn3c(Cc4ccc(Cl)cc4)nc4c3c(=O)n(C)c(=O)n4C)C2)cc1 (stereo unspecified)	5.4*	i	i	i	CHO-K1 ctr=6.7*;KCNQ1 sel pot=-39.1;KCNQ2 pot conf=-12.7;Kir21 spec=-24.1
CC1Sc2ccc(S(=O)(=O)N3CCC(C(=O)Nc4ccc(Cl)cc4)CC3)cc2NC1=O (stereo unspecified)	x	i	x	x
CC1=C(C(=O)OCC2CCCCC2)C(c2ccc(O)cc2)NC(=O)N1 (stereo unspecified)	1.68	i	x	x
O=C(CN1CCc2ccccc21)NC(=O)NCc1ccccc1	0.65	i	x	x
CC(CNC(=O)c1ccccc1[N+](=O)[O-])NC(=O)c1ccccc1[N+](=O)[O-] (stereo unspecified)	1.13	i	x	x
Oc1c(Br)cc(Br)cc1C=Nc1cccnc1	8.43*	i	i	i	CHO-K1 ctr=-10.0;KCNQ1 sel pot=-14.5;KCNQ2 pot conf=17.2*;Kir21 spec=-39.5;KCNQ2 W236L MoA=i
CSC(=S)N/N=C(\C)c1ccccc1	8.71*	i	i	288.5%*	CHO-K1 ctr=-12.1;KCNQ1 sel pot=-12.2;KCNQ2 pot conf=26.5*;Kir21 spec=-15.1;KCNQ2 W236L MoA=9.3%*
O=C(NCCCN1CCCC1=O)C(=O)NCC1OCCCN1S(=O)(=O)c1cc(F)ccc1F (stereo unspecified)	x	i	x	x
COc1ccc2nc(NCc3ccccc3)[nH]c2c1	0.44	i	x	x
O=C(NCCN1C(=O)S/C(=C\c2ccc(Cl)c([N+](=O)[O-])c2)C1=O)C1=COCCO1	x	i	x	x
COc1cc(CN2CCN(C(c3ccccc3)c3ccccc3)CC2)cc(OC)c1OC	x	i	x	x
Cc1nnc(NC(=O)CSc2ccc(-c3ccccn3)nn2)s1	2.89	i	x	x
CCN(CC)CCNc1ncnc2c1[nH]c1ccc(OC)cc12	1.69	i	x	x
CCn1c2ccccc2c2cc(Nc3cc(C)nc4ncnn34)ccc21	0.69	i	67.0%*	i
CCC(NC(=S)NCc1ccc(F)cc1)c1ccc(C(C)C)cc1 (stereo unspecified)	7.15*	i	i	i	CHO-K1 ctr=78.1*;KCNQ1 sel pot=-12.9;KCNQ2 pot conf=21.4*;Kir21 spec=-28.8;KCNQ2 W236L MoA=i
COc1ccc(CC(=O)Nc2nc(C(C)(C)C)cs2)cc1	x	i	30.0%*	i
COc1ccccc1NC(=S)NCCc1c[nH]c2ccccc12	0.21	i	72.5%*	i
COc1ccc(NC(=O)CCN2C(=O)c3ccncc3C2=O)cc1OC	0.43	i	x	x
COc1ccc(C(=O)c2c(C)c3ccccc3n2CC(O)CNC(C)C)cc1 (stereo unspecified)	0.75	i	x	x
CC(=O)N1c2ccc(S(=O)(=O)N3CCC(C(=O)Nc4cccc(C(F)(F)F)c4)CC3)cc2CC1C (stereo unspecified)	x	i	x	x

High-throughput results (PubChem BioAssay)
